This passage reports growth results from PubChem BioAssay (NCI).

About 83,000 compounds went through this panel and 20% of them were active in at least one assay; those are over-represented in the sample as a whole.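 The endpoint reported here, percent growth, reads 100 for growth as untreated, 0 for no net growth and -100 for all cells dead.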 Unmarked numbers belong to inactive results. Calls of active or inactive are those of the source. How the source made its calls: active means growth percent below 10; inactive means the rest.

Common to all, as to assay: NCI-60 one-dose screen, 48 h (100 = growth as untreated, 0 = no growth, -100 = all killed)
Common to all, as to details: 10 µM unless noted

Test [1] deals with DU-145 prostate.
For test [2], the system named is K-562 leukemia.
The test system of test [3] is MALME-3M melanoma.
Test [4] relates to MDA-MB-231 breast.
For test [5], the system named is RXF 393 renal.
Test [6] has as its system SF-268 CNS.
The subject of test [7] is SF-295 CNS.
Test [8] has as its system SF-539 CNS.
The subject of test [9] is UACC-257 melanoma.
Test [10] has as its system M14 melanoma.

Regarding `C[C@@H](Oc1cc(-c2cnn(C3CC4(CCNCC4)C3)c2)cnc1N)c1c(F)ccc(Cl)c1Cl`, the growth was 37.9% in [1]; -19.9% (active) in test [2]; -67.6% (active) in [3]; -54% (active) in test [4]; -31.5% (active) in test [5]; -24.5% (active) in [6]. Besides, the growth in test [7] is -10.2% (active); in test [8], -90.7% (active); in test [9] it was -89.5% (active); in test [10], -75.5% (active).
For `Fc1c[c-]c(-c2ccccn2)c(F)c1.Fc1c[c-]c(-c2ccccn2)c(F)c1.[Cl][Pt+].[Cl][Pt+].c1ccc([PH+](C[PH+](c2ccccc2)c2ccccc2)c2ccccc2)cc1`, the growth in test [1] is 22.8%; in test [2], 10.2%; in test [3], -41.2% (active); in test [4] it was -15.4% (active); in test [5], 34%; in test [6] it was 21.9%. Further, the growth in [7] is 17.3%; in test [8], 29.5%; in test [9], -0.265% (active); in test [10], 22.7%.
As for `COC(=O)[C@@]12CC[C@@H](C)[C@]3(C[C@@H](c4ccoc4)OC3=O)[C@H]1CC[C@@H]1O[C@@]12C`, the growth in [1] is 104%; in [2], 113%; in [3] it was 101%; in test [4], 108%; in test [5], 118%; in test [6], 95%. Moreover, the growth in test [7] is 100%; in test [8], 105%; in test [9] it was 99.6%; in test [10] it was 99.8%.
As for `COc1ccc(-c2cc(=O)oc3c4c(ccc23)OCN(Cc2ccc(F)cc2)C4)cc1`, the growth in test [1] was 73.4%; in test [2], 24.3%; in test [3], 77.1%; in [4], 58.9%; in [5] it was 57%; in test [6], 82%. For the same compound, the growth in [7] was 27.3%; in [8], 74.7%; in test [9], 39.6%; in [10], 54.6%.
Regarding `Oc1cccc(Nc2nc(-c3ccccn3)cs2)c1`, the growth in [1] is 122%; in test [2] it was 93.8%; in [3], 109%; in test [4], 98%; in test [5], 113%; in test [6], 110%. Moreover, the growth is 99.4% in test [7], 98.3% in test [8], 110% in test [9] and 111% in [10].
Consider `COc1ccc(S(=O)(=O)c2ccc(C(N)=O)cc2)cc1NC(=O)c1[nH]c(C)c2c1CCCCC2=O`, for which the growth is 82.9% in test [1]; 46.5% in [2]; 70.2% in test [3]; 28.9% in [4]; 68.6% in test [5]; 74.2% in test [6]. Besides, the growth was 49.9% in [7], 48.7% in test [8] and 63.2% in test [9].
With `COc1cc(/C=C/C(=O)C(=Cc2ccc(F)c(F)c2)C(=O)/C=C/c2ccc(O)c(OC)c2)ccc1O`, the growth in [1] is 17.3%; in [2], 13.7%; in test [3], 51%; in test [4], 13.1%; in test [5] it was -32.5% (active); in test [6], 20%. Further, the growth in test [7] was 53.7%; in test [8], 26.9%; in [9], 47.3%; in test [10] it was 2.1% (active).
Consider `O=C1c2[nH]cc(CN[C@@H]3CCCN3)c2C(=O)c2c1c(O)c1ccccc1c2O`, for which the growth in [1] is -98.6% (active); in test [2], -81.5% (active); in test [3], -51.9% (active); in test [4], -96.7% (active); in [5], -98.2% (active); in test [6], -88.2% (active). In addition, the growth in [7] was 70.5%; in [8] it was -94.1% (active); in test [9], -64.9% (active); in test [10], -72.8% (active).
Take `Cc1ccc2c(N/N=C\c3ccco3)cc(C)nc2n1`: the growth in [1] was 59.6%; in test [2], 37.2%; in [3], 90.7%; in test [4], 68.9%; in test [5], 63.7%; in [6], 77.5%. In addition, the growth in [7] was 69.5%; in test [8], 72%; in [9], 76.5%; in test [10], 34.6%.
As for `NC1=NC(c2ccccc2OS(=O)(=O)c2ccc(Br)cc2)n2c(nc3ccccc32)N1` (centres undefined), the growth in test [1] is 109%; in [2], 74.4%; in test [3] it was 104%; in test [4] it was 80.1%; in test [5] it was 109%; in test [6], 95.1%. The growth in test [7] was 99.1%; in test [8], 96%; in test [9] it was 96.8%.
For `CCCCC(O)Cn1ncc(C(=O)OCC)c1NC(=O)NCc1ccccc1C(F)(F)F` (centres undefined), the growth was 102% in test [1]; 71.8% in test [2]; 93.2% in test [3]; 92.2% in test [4]; 106% in [5]; 97.7% in test [6]. The growth in test [7] was 94.3%; in test [8], 95.9%; in [9], 93.7%; in test [10], 95.2%.
Regarding `CCCCC1COc2cccc3c(SCC(=O)N(C)c4cccc5ccccc45)cc[n+]1c23` (centres undefined), the growth was 105% in [1]; 88.4% in test [2]; 107% in test [3]; 110% in test [4]; 115% in test [5]; 112% in test [6]. In addition, the growth was 96.5% in test [7], 96.7% in test [8], 101% in [9] and 82.8% in test [10].
Turning to `Cc1ccc(S(=O)(=O)N2CCc3ccc(O)c4c3C2Cc2cc(Cl)ccc2-4)cc1` (centres undefined), the growth was 85.5% in test [1]; 24.7% in test [2]; 57% in test [3]; 82.4% in [4]; 71% in test [5]; 61.9% in [6]. Besides, the growth was 84.7% in [7], 58.2% in [8], 63.4% in test [9] and 68.7% in test [10].
Consider `C=C(C)CCCC(C)CC#N` (centres undefined), for which the growth in test [1] was 105%; in [2], 105%; in test [3], 88%; in [4], 115%; in test [5], 105%; in test [6] it was 94.6%. Besides, the growth was 94.3% in test [7], 95.6% in [8], 104% in test [9] and 96.5% in [10].
On to `Cl.Fc1c[c-]c(-c2ccccn2)c(F)c1.[Pt].c1ccc([PH+](CC[PH+](c2ccccc2)c2ccccc2)c2ccccc2)cc1`, for which the growth in test [1] was -99.6% (active); in test [2] it was -11.4% (active); in test [3], -87.2% (active); in test [4], -74.2% (active); in test [5] it was -84.4% (active); in [6], -57.7% (active). Moreover, the growth in [7] is -88% (active); in test [8] it was -94.6% (active); in test [9] it was -59.1% (active); in test [10] it was -84.7% (active).
For `COc1ncc(F)c(OC)n1`, the growth in test [1] was 110%; in test [2], 100%; in test [3], 103%; in [4], 115%; in [5], 105%; in test [6], 104%. Also, the growth was 97.7% in [7], 107% in [8], 101% in test [9] and 102% in test [10].
Take `CN1CCN(C)c2cncc(Br)c2C1=O`: the growth in test [1] is 114%; in [2], 102%; in test [3], 99.3%; in test [4] it was 106%; in test [5], 105%; in test [6], 102%. The growth was -85% (active) in test [7], 109% in [8] and 90.3% in [9].
In the case of `COc1ccc(-c2c3c(N)c4c(nc3nc3c2c(C)nn3-c2ccccc2)CCCC4)cc1`, the growth in test [1] was 80.4%; in [2], 11.9%; in [3] it was 113%; in [4] it was 76.1%; in test [5] it was 84.2%; in [6] it was 86%. Besides, the growth was 84.9% in [7], 91.8% in [8], 108% in test [9] and 87.9% in test [10].
Turning to `O=S(=O)(/N=C1C=C/C(=N\S(=O)(=O)c2ccccc2)c2ccccc2\1)c1ccccc1`, the growth was 117% in test [1]; 91.8% in test [2]; 107% in [3]; 98.3% in [4]; 107% in [5]; 104% in [6]. Moreover, the growth in [7] was 116%; in test [8], 123%; in test [9] it was 95.1%; in test [10] it was 112%.
Regarding `O=C(c1ccc2ncc(-c3nc(NC4CC4)ncc3F)n2c1)N1CCOCC1`, the growth in test [1] was 11.3%; in test [2] it was 73.6%; in test [3] it was 71.2%; in test [4] it was 49.8%; in test [5], -48.7% (active); in [6] it was 1.39% (active). For the same compound, the growth was 19.6% in test [7], -0.925% (active) in [8] and 46.1% in [9].
As to `O=c1oc2ccccc2cc1-c1csc(N/N=C/c2cc3ccccc3nc2Cl)n1`, the growth in test [1] was 87.6%; in test [2], 108%; in test [3], 103%; in test [4] it was 79.1%; in test [5], 111%; in [6], 106%. In addition, the growth in [7] is 97.8%; in test [8], 96.1%; in test [9], 115%; in test [10] it was 115%.
In the case of `N#C/C(=C\c1ccc[nH]1)c1cc2ccccc2[nH]1`, the growth in test [1] is 80%; in [2], 42.5%; in test [3] it was 88%; in test [4], 59.7%; in test [5], 92.5%; in test [6], 78.1%. Further, the growth in test [7] was 53.7%; in [8] it was 79.7%; in test [9], 69.9%; in [10] it was 80.3%.
Regarding `C=C[C@H]1C[C@@H]2C[C@@H]3[C@H]4C/C=C\C(=O)NCCCC5NC(=O)C(=C(O)/C=C/[C@@H]4CC(=O)[C@H]3[C@@H]2[C@H]1C)C5=O` (some centres undefined), the growth was -95.7% (active) in test [1]; -58.1% (active) in [2]; -72% (active) in [3]; -75.6% (active) in test [4]; -85.6% (active) in test [5]; -88.6% (active) in [6]. The figures for the growth in [7], in test [8] and in [9] were 9.25% (active), -81.1% (active) and -89.1% (active), respectively.
On to `CN(C)c1ccc(/C=C(\C#N)c2cc3ccccc3n2C)cc1`, for which the growth in [1] is 10.9%; in test [2], 7.77% (active); in [3], 56.9%; in [4], 20.1%; in test [5] it was 10.5%; in test [6], 47.5%. The growth is 7.63% (active) in test [7], -12.5% (active) in test [8], 68.9% in test [9] and 8.17% (active) in test [10].
`COc1cc(/C=C2\C(=O)N(c3c(Cl)cccc3Cl)c3ccccc32)cc(OC)c1O`: the growth in test [1] was 36.8%; in test [2] it was 8.62% (active); in [3], 133%; in test [4], 72.4%; in test [5] it was 90.4%; in test [6] it was 40.9%. Further, the growth is 8.15% (active) in test [7], 45.1% in test [8], 46.1% in [9] and 39.2% in [10].
In the case of `CCN1CCN(c2nc3ccccc3c3c(=O)c4cc(F)ccc4sc23)CC1`, the growth in test [1] was 66.4%; in test [2], 10.2%; in test [3], 90.9%; in test [4], 51.8%; in [5], 47.3%; in [6], 53.7%. The growth was 93.2% in [7], 86% in test [8] and 78.7% in [9].
Turning to `COc1c(O)c2c3c(c1OC)-c1ccccc1CC3N(S(=O)(=O)c1ccc(C)cc1)CC2` (centres undefined), the growth in test [1] was 36.5%; in [2], 23%; in test [3] it was 58.6%; in [4], 52.7%; in [5], 58.6%; in test [6] it was 55.1%. Moreover, the growth was 85.2% in test [7], 41.2% in test [8], 54.7% in test [9] and 31.2% in test [10].
